Source: PubChem BioAssay AID1159580 (chemical genetic matrix, 2015)
“And” between values parts separate entries of the source, which are not always exact repeats. Equal values may be shown once. Screen size: about 5,500 compounds; about 2,000 (36%) were called active. Inconclusive results (about 18%) are left out. No stated cut-off is given here; in the data, active means normalized growth mostly below about 0.91 (no sharp cut-off); inconclusive means no clear call, values can overlap the other calls; inactive means mostly above about 0.92. Some of the results follow.

Experiment: chemical genetic growth profiling, strain panel (AID 1159580);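 further: tested at 20 µM; growth read once vehicle control cultures reached saturation at 30 °C; 1 = growth at the plate median or of vehicle wells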
Settings: S. cerevisiae deletion strains, growth OD

Measured: normalized growth

CC(=O)OC(C)(C)[C@@H]1Cc2cc3ccc(=O)oc3cc2O1
inactive: locus YAL021C, strain ccr4, stronger effect = lower value 1.01 | locus YAL026C, strain drs2, stronger effect = lower value 0.984 | locus YAL030W, strain snc1, stronger effect = lower value 0.963 | locus YBL061C, strain skt5, stronger effect = lower value 0.969 | locus YBR009C, strain hhf1, stronger effect = lower value 0.909 | locus YBR021W, strain FUR4, stronger effect = lower value 0.99 | locus YBR023C, strain chs3, stronger effect = lower value 0.972 | locus YBR171W, strain sec66, stronger effect = lower value 0.968 | locus YBR229C, strain ROT2, stronger effect = lower value 1 | locus YBR231C, strain swc5, stronger effect = lower value 0.968 | locus YBR279W, strain paf1, stronger effect = lower value 0.975 | locus YCL011C, strain gbp2, stronger effect = lower value 0.954 | locus YCL016C, strain dcc1, stronger effect = lower value 0.977 | locus YCL029C, strain bik1, stronger effect = lower value 1.01 | locus YCL061C, strain MRC1, stronger effect = lower value 0.978 | locus YCL069W, strain vba3, stronger effect = lower value 0.963 | locus YCR088W, strain abp1, stronger effect = lower value 0.982 | locus YDL005C, strain med2, stronger effect = lower value 0.977 | locus YDL035C, strain GPR1, stronger effect = lower value 1.01 | locus YDL040C, strain nat1, stronger effect = lower value 0.968 | locus YDL074C, strain BRE1, stronger effect = lower value 1.03 | locus YDL101C, strain DUN1, stronger effect = lower value 0.999 | locus YDL185W, strain tfp1, stronger effect = lower value 1 | locus YDL192W, strain arf1, stronger effect = lower value 0.989 | locus YDR001C, strain nth1, stronger effect = lower value 0.965 | locus YDR069C, strain doa4, stronger effect = lower value 0.962 | locus YDR101C, strain arx1, stronger effect = lower value 1.01 | locus YDR137W, strain rgp1, stronger effect = lower value 0.992 | locus YDR150W, strain NUM1, stronger effect = lower value 1.01 | locus YDR159W, strain sac3, stronger effect = lower value 0.936 | locus YDR162C, strain NBP2, stronger effect = lower value 1 | locus YDR195W, strain ref2 0.959 | locus YDR297W, strain sur2, stronger effect = lower value 0.972 | locus YDR318W, strain mcm21, stronger effect = lower value 0.991 | locus YDR334W, strain swr1, stronger effect = lower value 0.972 | locus YDR335W, strain msn5, stronger effect = lower value 0.992 | locus YDR388W, stronger effect = lower value 1 | locus YDR392W, strain spt3, stronger effect = lower value 0.789 | locus YDR502C, strain sam2, stronger effect = lower value 1.01 | locus YEL003W, strain gim4, stronger effect = lower value 0.968 | locus YEL037C, strain rad23, stronger effect = lower value 0.965 | locus YEL061C, strain CIN8 (second series), stronger effect = lower value 0.97 | locus YEL061C, strain CIN8, stronger effect = lower value 1 | locus YER015W, strain faa2, stronger effect = lower value 0.989 | locus YER016W, strain bim1, stronger effect = lower value 0.982 | locus YER110C, stronger effect = lower value 0.995 | locus YER111C, strain swi4, stronger effect = lower value 0.974 | locus YER155C, strain BEM2 (second series), stronger effect = lower value 0.94 | locus YER155C, strain BEM2, stronger effect = lower value 0.999 | locus YER167W, strain BCK2, stronger effect = lower value 0.998 | locus YFR010W, strain ubp6, stronger effect = lower value 0.969 | locus YGL078C, strain dbp3, stronger effect = lower value 1.02 | locus YGL086W, strain mad1, stronger effect = lower value 1.01 | locus YGL167C, strain pmr1, stronger effect = lower value 0.949 | locus YGL173C, strain kem1, stronger effect = lower value 0.961 | locus YGL227W, strain vid30, stronger effect = lower value 0.966 | locus YGL240W, strain doc1, stronger effect = lower value 0.96 | locus YGL248W, strain PDE1, stronger effect = lower value 0.997 | locus YGL253W, strain hxk2, stronger effect = lower value 0.985 | locus YGR135W, strain pre9, stronger effect = lower value 0.989 | locus YGR229C, strain SMI1, stronger effect = lower value 1.04 | locus YGR252W, strain gcn5, stronger effect = lower value 0.916 | locus YHR013C, strain ard1, stronger effect = lower value 0.92 | locus YHR027C, strain rpn1, stronger effect = lower value 0.984 | locus YHR030C, strain SLT2, stronger effect = lower value 0.998 and 0.969 | locus YHR079C, strain IRE1 (second series), stronger effect = lower value 1 | locus YHR079C, strain IRE1, stronger effect = lower value 0.978 | locus YHR094C, strain hxt1, stronger effect = lower value 1.01 | locus YHR129C, strain ARP1, stronger effect = lower value 0.996 | locus YHR142W, strain chs7, stronger effect = lower value 0.993 | locus YHR200W, strain rpn10, stronger effect = lower value 0.989 | locus YIL066C, strain RNR3, stronger effect = lower value 1.01 | locus YIL073C, strain SPO22, stronger effect = lower value 1.04 | locus YIL125W, strain kgd1, stronger effect = lower value 1.02 | locus YIR030C, strain dcg1, stronger effect = lower value 0.997 | locus YJL092W, strain hpr5, stronger effect = lower value 0.986 | locus YJL095W, strain BCK1 (second series), stronger effect = lower value 0.983 | locus YJL095W, strain BCK1, stronger effect = lower value 1.01 and 1.05 | locus YJL115W, strain asf1, stronger effect = lower value 0.983 | locus YJL129C, strain trk1, stronger effect = lower value 0.981 | locus YJL134W, strain LCB3, stronger effect = lower value 1.01 | locus YJL154C, strain vps35, stronger effect = lower value 0.966 | locus YJL164C, strain tpk1, stronger effect = lower value 0.996 | locus YJL166W, strain qcr8, stronger effect = lower value 0.979 | locus YJL168C, strain set2, stronger effect = lower value 1 | locus YJL187C, strain SWE1 (second series), stronger effect = lower value 1 | locus YJL187C, strain SWE1, stronger effect = lower value 0.971 | locus YJR043C, strain POL32, stronger effect = lower value 0.991
